# Measured values from PubChem BioAssay AID1159580 (chemical genetic matrix, 2015).
# Values joined by “and” are separate entries in the source; they are usually repeats but may differ in a detail not shown here. Equal values may be shown once. Screen size: about 5,500 compounds; about 2,000 (36%) were called active. About 18% were inconclusive and are not listed. No stated cut-off is given here; in the data, active means normalized growth mostly below about 0.91 (no sharp cut-off); inconclusive means no clear call, values can overlap the other calls; inactive means mostly above about 0.92. This is one part of the list.
# Assay: chemical genetic growth profiling, strain panel (AID 1159580);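 further: tested at 20 µM; growth read once vehicle control cultures reached saturation at 30 °C; 1 = growth at the plate median or of vehicle wells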
# Conditions: S. cerevisiae deletion strains, growth OD
smiles,measurement,setting,value
COc1cc(OC)c2c(=O)c(O)c(-c3ccc(OC)c(OC)c3)oc2c1,normalized growth,"locus YAL021C, strain ccr4, stronger effect = lower value",0.741 (active)
same,normalized growth,"locus YAL026C, strain drs2, stronger effect = lower value",0.852 (active)
same,normalized growth,"locus YAL030W, strain snc1, stronger effect = lower value",0.904 (active)
same,normalized growth,"locus YBL061C, strain skt5, stronger effect = lower value",0.901 (active)
same,normalized growth,"locus YBR009C, strain hhf1, stronger effect = lower value",0.903 (active)
same,normalized growth,"locus YBR021W, strain FUR4, stronger effect = lower value",0.922 (inactive)
same,normalized growth,"locus YBR023C, strain chs3, stronger effect = lower value",0.827 (active)
same,normalized growth,"locus YBR171W, strain sec66, stronger effect = lower value",0.942 (inactive)
same,normalized growth,"locus YBR229C, strain ROT2, stronger effect = lower value",0.648 (active)
same,normalized growth,"locus YBR231C, strain swc5, stronger effect = lower value",0.77 (active)
same,normalized growth,"locus YBR279W, strain paf1, stronger effect = lower value",0.913 (active)
same,normalized growth,"locus YCL011C, strain gbp2, stronger effect = lower value",0.916 (inactive)
same,normalized growth,"locus YCL016C, strain dcc1, stronger effect = lower value",0.934 (inactive)
same,normalized growth,"locus YCL029C, strain bik1, stronger effect = lower value",0.768 (active)
same,normalized growth,"locus YCL069W, strain vba3, stronger effect = lower value",0.973 (inactive)
same,normalized growth,"locus YCR088W, strain abp1, stronger effect = lower value",0.958 (inactive)
same,normalized growth,"locus YDL005C, strain med2, stronger effect = lower value",0.982 (inactive)
same,normalized growth,"locus YDL035C, strain GPR1, stronger effect = lower value",0.31 (active)
same,normalized growth,"locus YDL040C, strain nat1, stronger effect = lower value",0.978 (inactive)
same,normalized growth,"locus YDL074C, strain BRE1, stronger effect = lower value",0.402 (active)
same,normalized growth,"locus YDL101C, strain DUN1, stronger effect = lower value",0.396 (active)
same,normalized growth,"locus YDL134C, strain PPH21, stronger effect = lower value",0.369 (active)
same,normalized growth,"locus YDL185W, strain tfp1, stronger effect = lower value",0.94 (inactive)
same,normalized growth,"locus YDL192W, strain arf1, stronger effect = lower value",0.719 (active)
same,normalized growth,"locus YDR001C, strain nth1, stronger effect = lower value",0.964 (inactive)
same,normalized growth,"locus YDR069C, strain doa4, stronger effect = lower value",0.496 (active)
same,normalized growth,"locus YDR101C, strain arx1, stronger effect = lower value",0.811 (active)
same,normalized growth,"locus YDR137W, strain rgp1, stronger effect = lower value",0.904 (inactive)
same,normalized growth,"locus YDR159W, strain sac3, stronger effect = lower value",0.992 (inactive)
same,normalized growth,"locus YDR162C, strain NBP2, stronger effect = lower value",0.132 (active)
same,normalized growth,"locus YDR195W, strain ref2",0.984 (inactive)
same,normalized growth,"locus YDR297W, strain sur2, stronger effect = lower value",0.841 (active)
same,normalized growth,"locus YDR318W, strain mcm21, stronger effect = lower value",0.788 (active)
same,normalized growth,"locus YDR334W, strain swr1, stronger effect = lower value",0.856 (active)
same,normalized growth,"locus YDR335W, strain msn5, stronger effect = lower value",0.878 (active)
same,normalized growth,"locus YDR388W, stronger effect = lower value",0.844 (active)
same,normalized growth,"locus YDR392W, strain spt3, stronger effect = lower value",0.943 (inactive)
same,normalized growth,"locus YDR502C, strain sam2, stronger effect = lower value",0.667 (active)
same,normalized growth,"locus YEL003W, strain gim4, stronger effect = lower value",0.876 (active)
same,normalized growth,"locus YEL037C, strain rad23, stronger effect = lower value",0.926 (inactive)
same,normalized growth,"locus YEL061C, strain CIN8 (second series), stronger effect = lower value",0.98 (inactive)
same,normalized growth,"locus YER015W, strain faa2, stronger effect = lower value",0.82 (active)
same,normalized growth,"locus YER016W, strain bim1, stronger effect = lower value",0.942 (inactive)
same,normalized growth,"locus YER110C, stronger effect = lower value",1.02 (inactive)
same,normalized growth,"locus YER111C, strain swi4, stronger effect = lower value",0.835 (active)
same,normalized growth,"locus YER155C, strain BEM2 (second series), stronger effect = lower value",0.936 (inactive)
same,normalized growth,"locus YER155C, strain BEM2, stronger effect = lower value",0.664 (active)
same,normalized growth,"locus YER167W, strain BCK2, stronger effect = lower value",0.631 (active)
same,normalized growth,"locus YFR010W, strain ubp6, stronger effect = lower value",0.852 (active)
same,normalized growth,"locus YGL078C, strain dbp3, stronger effect = lower value",0.978 (inactive)
same,normalized growth,"locus YGL167C, strain pmr1, stronger effect = lower value",0.938 (inactive)
same,normalized growth,"locus YGL173C, strain kem1, stronger effect = lower value",0.78 (active)
same,normalized growth,"locus YGL227W, strain vid30, stronger effect = lower value",0.986 (inactive)
same,normalized growth,"locus YGL240W, strain doc1, stronger effect = lower value",0.993 (inactive)
same,normalized growth,"locus YGL248W, strain PDE1, stronger effect = lower value",0.46 (active)
same,normalized growth,"locus YGL253W, strain hxk2, stronger effect = lower value",0.889 (active)
same,normalized growth,"locus YGR078C, strain PAC10, stronger effect = lower value",0.591 (active)
same,normalized growth,"locus YGR135W, strain pre9, stronger effect = lower value",0.689 (active)
same,normalized growth,"locus YGR252W, strain gcn5, stronger effect = lower value",0.85 (inactive)
same,normalized growth,"locus YHR013C, strain ard1, stronger effect = lower value",0.868 (inactive)
same,normalized growth,"locus YHR027C, strain rpn1, stronger effect = lower value",0.695 (active)
same,normalized growth,"locus YHR030C, strain SLT2, stronger effect = lower value",0.971 (inactive)
same,normalized growth,"locus YHR079C, strain IRE1 (second series), stronger effect = lower value",0.77 (active)
same,normalized growth,"locus YHR079C, strain IRE1, stronger effect = lower value",0.996 (inactive)
same,normalized growth,"locus YHR094C, strain hxt1, stronger effect = lower value",0.864 (active)
same,normalized growth,"locus YHR129C, strain ARP1, stronger effect = lower value",0.589 (active)
same,normalized growth,"locus YHR142W, strain chs7, stronger effect = lower value",0.82 (active)
same,normalized growth,"locus YHR200W, strain rpn10, stronger effect = lower value",0.784 (active)
same,normalized growth,"locus YIL066C, strain RNR3, stronger effect = lower value",0.46 (active)
same,normalized growth,"locus YIL073C, strain SPO22, stronger effect = lower value",0.163 (active)
same,normalized growth,"locus YIL125W, strain kgd1, stronger effect = lower value",0.916 (active)
same,normalized growth,"locus YIR030C, strain dcg1, stronger effect = lower value",0.873 (active)
same,normalized growth,"locus YJL092W, strain hpr5, stronger effect = lower value",0.959 (inactive)
same,normalized growth,"locus YJL095W, strain BCK1 (second series), stronger effect = lower value",0.921 (active)
same,normalized growth,"locus YJL095W, strain BCK1, stronger effect = lower value",0.264 (active) and 0.97 (inactive)
same,normalized growth,"locus YJL115W, strain asf1, stronger effect = lower value",0.973 (inactive)
same,normalized growth,"locus YJL129C, strain trk1, stronger effect = lower value",1.01 (inactive)
same,normalized growth,"locus YJL134W, strain LCB3, stronger effect = lower value",0.608 (active)
same,normalized growth,"locus YJL154C, strain vps35, stronger effect = lower value",0.968 (inactive)
same,normalized growth,"locus YJL164C, strain tpk1, stronger effect = lower value",0.758 (active)
same,normalized growth,"locus YJL166W, strain qcr8, stronger effect = lower value",0.934 (inactive)
same,normalized growth,"locus YJL168C, strain set2, stronger effect = lower value",0.929 (active)
same,normalized growth,"locus YJL187C, strain SWE1 (second series), stronger effect = lower value",0.17 (active)
same,normalized growth,"locus YJR043C, strain POL32, stronger effect = lower value",0.238 (active)
same,normalized growth,"locus YJR066W, strain TOR1, stronger effect = lower value",0.943 (inactive)
